Sampled rows, rich in hits. Any-hit rate of the full collection: about 2.4%.
TDP1 inh: inhibitors of human tyrosyl-DNA phosphodiesterase TDP1; Q9NUW8; recombinant TDP1, AlphaScreen DNA substrate cleavage; Potency, µM (highest dose often 130 µM), for the others: at the top dose activity change, negative = inhibition, usual class: inhibitors; actives 0.28% (n = 350,000); also: % is scaled to controls: 0 for no effect and ±100 for the full control effect; nearly all actives have a fitted effect of over 40% in size
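Enzyme-compound mixtures sat 15 min at room temperature, followed by a 5 min reaction with 15 nM final substrate and 10 min with AlphaScreen beads. Recombinant human Tdp1 was used at 1 nM final.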
POLB inh: inhibitors of human DNA polymerase beta | P06746 | Pol beta primer extension/strand displacement, fluorescence kinetic | Potency, µM (top dose mostly 114 µM), for the others: top-dose activity change, negative = inhibition, most hits filed as inhibitors | actives 1.3% (n = 340,000) | AID 485314; also: % is scaled to controls: 0 for no effect and ±100 for the full control effect
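Values derive from four-parameter Hill fits of normalized kinetic data: reads at 0 and 10 min following addition of 50 nM substrate to 10 nM Pol beta preincubated 15 min with compound.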
FEN1 inhibitor: inhibitors of human flap endonuclease 1. Recombinant FEN1 flap cleavage, fluorescence, 15 min. P39748. Potency, µM (doses to about 114 µM), for the others: at the top dose activity change, negative = inhibition, most hits filed as inhibitors. actives 0.35% (n = 390,000); also: % is scaled to controls: 0 for no effect and ±100 for the full control effect; nearly all actives have a fitted effect of over 65% in size
Target sequence (P39748 whole entry, looked up): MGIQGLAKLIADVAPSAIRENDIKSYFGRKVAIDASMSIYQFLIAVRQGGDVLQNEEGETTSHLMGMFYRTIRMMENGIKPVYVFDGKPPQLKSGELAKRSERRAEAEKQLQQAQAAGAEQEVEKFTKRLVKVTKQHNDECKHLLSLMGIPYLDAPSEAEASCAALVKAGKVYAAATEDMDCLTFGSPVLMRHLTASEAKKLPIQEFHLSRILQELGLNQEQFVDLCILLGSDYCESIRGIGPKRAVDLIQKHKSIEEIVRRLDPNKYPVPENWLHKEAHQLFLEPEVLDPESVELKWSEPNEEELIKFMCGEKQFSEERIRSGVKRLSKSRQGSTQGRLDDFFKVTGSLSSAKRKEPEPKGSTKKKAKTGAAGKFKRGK
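Read-out was taken twice, immediately and after 15 min, following addition of 50 nM substrate to 10 nM FEN1 that had sat with test compound for 15 min at room temperature. Curves came from a four-parameter Hill model.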
Pol kappa inh: DNA polymerase kappa (human) inhibition | purified Pol kappa, fluorescent DNA synthesis assay, 10 min | actives 0.53% (n = 400,000) | Q9UBT6 | Potency, µM (titrated, usually from 107 µM), for the others: at the top dose activity, negative = inhibition, most hits filed as inhibitors; also: % is scaled to controls: 0 for no effect and ±100 for the full control effect
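50 nM final substrate added after 15 min RT preincubation of 10 nM Pol kappa with compound; fluorescence read at 0 and 10 min.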
POLI inh: inhibitors of human DNA polymerase iota; Potency, µM (top dose mostly 115 µM), without a hit: top-dose activity, negative = inhibition, most hits filed as inhibitors; Pol iota fluorescent replication assay, 10 min; actives 1% (n = 390,000); Q9UNA4
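Pol iota at 10 nM preincubated 15 min with compounds at room temperature; reaction started with fluorescent substrate, 50 nM final. Fluorescence read kinetically at 0 and 10 min; buffer-only wells as negative control.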
POLH inh: inhibitors of human DNA polymerase eta; Q9Y253; recombinant Pol eta, fluorescent DNA replication assay; Potency, µM (top dose mostly 114 µM), for the others: top-dose activity change, negative = inhibition, usual class: inhibitors; actives 1.2% (n = 390,000); also: % is scaled to controls: 0 for no effect and ±100 for the full control effect
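Pol eta (10 nM) was preincubated with compounds for 15 min at room temperature, after which fluorescent replication substrate (50 nM final) was added to start the reaction. Fluorescence was read kinetically at 0 and 10 min.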
The depositor's hits bear a star; u = inconclusive; x = not tested or not shown; [ ] = dose if it differs, or a comment. Calls follow the shape of the dose curve; as a rule, active = well fitted curve in the direction sought with a large enough effect; inconclusive = small, poorly fitted or top-dose-only effect, or another doubt; inactive = no such curve, though single readings can be large; an effect the other way counts as inactive or inconclusive. Potency is read from the fitted curve at half-maximal effect.

SMILES	TDP1 inh	POLB inh	FEN1 inhibitor	Pol kappa inh	POLI inh	POLH inh
O=C(Cn1ncc2c3ccccc3n(Cc3cccc(Cl)c3)c2c1=O)NC1CCCCCC1	8%	13µM*	1%	-15%	u	u
Cc1c(-c2nsc(NC(=O)c3cccs3)n2)nnn1-c1ccc(F)cc1	-8%	7%	5%	4%	-13%	-9%
CSCCC(C(=O)OC1CCOC1=O)N1C(=O)c2ccccc2C1=O (stereo not given)	0%	-22%	-9%	u	u	35µM*
CC1=CN2C(=N)/C(=C/c3ccco3)C(=O)N=C2S1	0%	u	3%	-21%	-19%	u
Cc1cnc(CNc2ncncc2-c2ccccc2C(F)(F)F)cn1	40µM*	x	x	-7%[60.1 µM]	x	x
COc1ccc(CNC(=O)C2Cc3ccccc3CN2C(=O)c2ccco2)cc1 (stereo not given)	-1%	u	-4%	-2%	5%	-14%
Cc1cccc(NS(=O)(=O)c2ccc3[nH]c(=O)oc3c2)c1C	0%	x	1%	-8%	32%	-15%
O=S(c1cc(Cl)cc(Cl)c1O)c1cc(Cl)cc(Cl)c1O	3%	x	x	-3%[19.4 µM]	x	x
COc1ccc2cc(OCC(=O)NNC(=O)Nc3ccc(OC)c(OC)c3)ccc2c1	-11%	50µM*	u	-35%	20µM*	u
Cc1ccc(S(=O)(=O)N2CC=C(c3c(C)n(CC(=O)N4CCCC4)c4ccccc34)CC2)cc1C	9%	-2%	-27%	-15%	79µM*	-14%
Cc1ccc(S(=O)(=O)N2CCCCC2C(=O)NCc2ccco2)cc1 (stereo not given)	1%	8%	2%	-30%	89µM*	u
O=C(/C=C/c1ccco1)OCc1nnc(-c2ccccc2)o1	25µM*	22µM*	1%	-34%	79µM*	24%
CCC(=O)NC(c1ccco1)c1cc(Cl)c2cccnc2c1O (stereo not given)	0%	u	u	-25%	48%	-4%
CCOC(=O)c1c(NC(=O)CSc2cn(CCNC(=O)c3ccccc3F)c3ccccc23)sc2c1CCC2	2%	32%	-15%	-4%	-17%	-12%
NNC(=S)Nc1cccc(-c2n[nH]c(=S)o2)c1	-8%	u	50µM*	-30%	-12%	79µM*
COCCn1c(SCc2nc3sc(C(=O)OC)c(C)c3c(=O)[nH]2)nc2ccccc21	2%	-5%	-13%	-1%	4%	u
OC[C@H]1OC(O)[C@H](O)[C@@H](O)[C@@H]1O (stereo not given in full)	5%	x	x	19%[60.1 µM]	x	x
NC(=O)[C@H]1CC2(CC(c3cccc(NC(=O)[C@H]4CCC(=O)N4)c3)=NO2)CN1C(=O)c1ccccc1 (stereo not given in full)	14µM*	-25%	79µM*	-8%	u	-9%
O=[S+]1([O-])N=C(Oc2cccnc2)c2ccccc21	1%	x	x	x	x	x
COc1cc(/C=N/NC(N)=O)cc([N+](=O)[O-])c1O	u	u	-9%	u	13%	50µM*
COc1ccc(OC2C=CC(C#Cc3ccc(Br)cc3)OC2CO)c(C(C)(C)C)c1 (stereo not given)	11%[21 µM]	x	x	x	x	x
CNc1oc(/C=C/c2cc(OC)c(OC)c(OC)c2)nc1C#N	7%	-1%	-5%	-13%	9%	x
COC(=O)c1[nH]c(=O)c2ccccc2c1O	2%	0%	0%	-7%	22µM*	-22%
Cc1ccc(/C=c2\sc3nc(-c4ccccc4Br)nn3c2=O)o1	x	14µM*	u	20µM*	u	10µM*
C#CCOCCOCCOCCNc1nc(N2CCN(C(=O)Cn3cc(CCO)nn3)CC2)nc(N2CCN(C(=O)Cn3cc(CCCCN)nn3)CC2)n1	x	x	-4%	-11%	8%	-13%
O=C(Cn1ncc(Cl)c(Cl)c1=O)N1CCN(Cc2ccccc2)CC1	4%	28µM*	20%	0%	35µM*	u
O=C(O)CCc1ccc(-c2cccs2)o1	16µM*	-21%	-16%	u	40µM*	45µM*
Clc1ccccc1Nc1nc(-c2ccncc2)nc2ccccc12	x	-16%	-30%	-6%[60.1 µM]	50µM*	-14%
Cc1cc([N+](=O)[O-])c2[nH]c(C(=O)N/N=C/c3ccccc3C(=O)O)c(-c3ccccc3)c2c1	-8%	28µM*	u	-7%	21%	45µM*

Screening data (PubChem BioAssay)
